Data from PubChem BioAssay (NCI).
This is part of a sample that, as a whole, favours compounds with a hit. Of some 79,000 tested, about 15% had one in any assay. Calls of active or inactive are those of the source. Cut-off read from the data, not from the text of the source: active = growth inhibition above about 70%; inactive = the rest.

Assay: NCI Yeast Anticancer Drug Screen. Data for the cln2 rad14 strain (AID 165);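 note: 0% = growth equal to vehicle treated cultures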
Conditions: S. cerevisiae cln2 rad14 strain, at 50.0 µM (retest, dose inferred, filed as 5.0), stronger effect = higher value
Summary of the method: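 Growth of compound-exposed yeast (cln2 rad14 genotype) measured and expressed as inhibition relative to vehicle.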

| SMILES | growth inhibition |
| --- | --- |
| Cc1cc(NCCCCCCCNc2cc(C)nc3cc(N)ccc23)c2ccc(N)cc2n1 | 45% (inactive) |
| C[C@]12CC[C@H]3[C@@H](CCC4=CC(=O)CC[C@@]43C)[C@@H]1CC[C@@H]2C(=O)C=O | 21% (inactive) |
| COc1cc2c[n+](C)c3c4cc(OC)c(OCc5ccccc5)cc4c(OCc4ccccc4)cc3c2cc1OC | 91% (active) |
| Nc1ncnc2c1c(-c1ccc(Cl)cc1)cn2-c1ccccc1 | 35% (inactive) |
| Cc1c[nH]c2nc(C)n(-c3ccccc3)c(=N)c12 | -8% (inactive) |
| COc1ccc(Cc2ccc3c(C)cc(Cl)nc3c2)cc1 | 29% (inactive) |
| COC(=O)c1ccc(NCc2c(O)ccc(O)c2Br)cc1Cl | 99% (active) |
| CC1=CC(=O)c2c(O)c3c(c(O)c2C1=O)C1C(O)C(C3=O)C23C(=O)c4c(O)c(C)cc(O)c4C(O)=C2C(=O)CC(O)C13 (centres undefined) | 97% (active) |
| CC(C)(O)[C@H](CCO)O[Si](c1ccccc1)(c1ccccc1)C(C)(C)C | 97% (active) |
| COC(=O)/C(C#N)=C(/SC)N(C)C | 7% (inactive) |
| N#CC(C(=O)CCCC(=O)Nc1ccc(Cl)cc1)c1ccccc1Cl (centres undefined) | 1% (inactive) |
| FC(F)(F)c1cccc(Nc2ccc3cnc4ccccc4c3c2)c1 | 95% (active) |
| CN1C(/C=C/c2ccc(O)c3ncccc23)CCC2CCCC(O)C21 (centres undefined) | 91% (active) |
| N#CC1(C#N)C(C#N)(C#N)C12CCCC2 | 30% (inactive) |
| O=C1C(Cl)=C(Cl)C(=O)C2=C1CC(Cl)C(Cl)C2 (centres undefined) | 99% (active) |
| N#CC(/C=C/c1ccccc1)(NO)Nc1cccc(Cl)c1 (centres undefined) | 99% (active) |
| O=C(O)c1ccccc1C(c1ccccc1)c1ccccc1 | 84% (active) |
| OCC1(c2ccccc2)OC1c1ccccc1 (centres undefined) | -34% (inactive) |
| COc1ccc(NS(=O)(=O)c2ccc(F)cc2)cc1 | -22% (inactive) |
| CCn1c2nc(=O)n(C)c(=O)c-2[n+]([O-])c2cc(C)ccc21 | 7% (inactive) |

| SMILES | growth inhibition |
| --- | --- |
| O=[N+]([O-])C(=C(Nc1ccccc1)Nc1ccccc1)C(Cl)=C(Cl)Cl | 100% (active) |
| CCC/C(=N\NC(=S)N(C)C)c1ccccn1 | 99% (active) |
| O=C(CSc1cc[o+]cc1)c1cccc([N+](=O)[O-])c1 | 53% (inactive) |
| CC12CCC(c3sc(N)c(C#N)c31)C2(C)C (centres undefined) | 1% (inactive) |
| N#CC(C#N)=C(C1CC1)C1CC1 | 92% (active) |
| Cc1c(N=Nc2cccc(F)c2)c(-c2ccccc2)nn1C(N)=S | 96% (active) |
| CN1COc2c(Cl)cc(Cl)cc2C1 | 46% (inactive) |
| O=C1CCCCO1 | -2% (inactive) |
| Nc1cc2c(cc1/C=C(\C(=O)O)c1ccccc1)OCO2 | 9% (inactive) |
| Cc1cc2c(cc1C)C(=O)OC2=O | -1% (inactive) |
| C(/Cc1ccc2c(c1)OCO2)=N\NC1=NCCCCN1 | -17% (inactive) |
| CCCCCCCCN(CCCCCCCC)CC(O)c1cc(-c2ccc(OC)cc2)nc2cc(Cl)ccc12 (centres undefined) | 76% (active) |
| Cc1cc(C(=O)CBr)c(CN2C(=O)c3ccccc3C2=O)c(=O)n1C | 98% (active) |
| O=C(O)c1ccccc1-c1c2ccc(=O)c(Br)c-2oc2c(Br)c(O)ccc12 | 96% (active) |
| O=C(Nc1cccc(NC(=O)c2cc(=O)c3ccccc3o2)n1)c1cc(=O)c2ccccc2o1 | 21% (inactive) |
| COC(=O)c1nc(=S)[nH]c(C(=O)OC)c1C(=O)c1ccc([N+](=O)[O-])cc1 | 70% (active) |
| COC1/C=C\C=C(/C)C(=O)Nc2cc3nc4cc(Br)ccc4oc-3c(c2=O)CC(C)CC(OC)C(O)C(C)/C=C(\C)C1OC(N)=O (centres undefined) | 96% (active) |
| NC(=S)C(=S)N/C=C(/c1ccc(Cl)cc1)S(=O)(=O)Cc1ccc(Cl)cc1 | 97% (active) |
| O=C(Cc1ccccc1)c1ccccc1C(=O)NNc1ccccc1 | 61% (inactive) |
